Common to all, as to parameters: scale not given: direction of the effect not stated beside the values
The target of assay [1] is Protein translocase subunit SecA (Escherichia coli (strain K12)) (UniProt P10408). The assay can be described thus: Assay to Identify E. coli SecA ATPase Inhibitors. The settings on record: 30 µM. It is filed as functional.
Assay [2] concerns the target T1, Ubiquitin-activating enzyme e1, putative (Leishmania donovani (strain BPK282A1)) (UniProt E9BSI1).
T1 sequence (whole entry): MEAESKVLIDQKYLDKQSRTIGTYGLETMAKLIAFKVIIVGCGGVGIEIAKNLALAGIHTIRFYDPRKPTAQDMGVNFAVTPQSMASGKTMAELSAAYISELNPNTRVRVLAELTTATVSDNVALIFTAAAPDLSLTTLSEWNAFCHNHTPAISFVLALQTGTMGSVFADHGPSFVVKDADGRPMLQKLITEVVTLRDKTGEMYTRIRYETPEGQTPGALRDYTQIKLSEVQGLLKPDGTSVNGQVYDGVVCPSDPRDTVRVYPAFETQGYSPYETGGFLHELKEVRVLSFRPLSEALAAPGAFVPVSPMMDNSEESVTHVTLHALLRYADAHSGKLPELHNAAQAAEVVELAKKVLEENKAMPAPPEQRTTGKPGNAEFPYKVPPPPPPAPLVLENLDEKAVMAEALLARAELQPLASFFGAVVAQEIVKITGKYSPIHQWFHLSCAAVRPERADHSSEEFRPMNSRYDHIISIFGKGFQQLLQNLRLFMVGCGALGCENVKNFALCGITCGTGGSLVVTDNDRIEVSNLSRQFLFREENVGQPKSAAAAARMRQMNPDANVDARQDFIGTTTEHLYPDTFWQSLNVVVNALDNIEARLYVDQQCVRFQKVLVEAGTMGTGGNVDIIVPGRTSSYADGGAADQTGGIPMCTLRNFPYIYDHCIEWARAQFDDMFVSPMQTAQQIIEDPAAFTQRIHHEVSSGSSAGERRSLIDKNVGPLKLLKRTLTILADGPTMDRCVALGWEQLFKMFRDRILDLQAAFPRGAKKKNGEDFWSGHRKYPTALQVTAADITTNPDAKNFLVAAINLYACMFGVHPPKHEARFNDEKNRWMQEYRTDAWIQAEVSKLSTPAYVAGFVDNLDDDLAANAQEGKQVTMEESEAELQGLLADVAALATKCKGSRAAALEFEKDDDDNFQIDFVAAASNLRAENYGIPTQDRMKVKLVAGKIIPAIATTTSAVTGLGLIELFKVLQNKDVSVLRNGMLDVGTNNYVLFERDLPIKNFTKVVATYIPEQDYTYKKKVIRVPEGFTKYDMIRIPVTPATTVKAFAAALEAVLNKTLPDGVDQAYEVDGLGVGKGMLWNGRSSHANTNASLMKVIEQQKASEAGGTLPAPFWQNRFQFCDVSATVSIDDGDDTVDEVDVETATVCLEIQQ
Briefly: Leishmania donovani Ubiquitin Activating Enzyme (LdE1). It is filed as functional. The settings on record: 30 µM.

Assay [3] concerns the target T2, Aspartate--tRNA(Asp/Asn) ligase (Mycobacterium tuberculosis (strain ATCC 25618 / H37Rv)) (UniProt P9WFW3). Note: in the data most compounds retested in dose-response had high values.
T2 sequence (whole entry): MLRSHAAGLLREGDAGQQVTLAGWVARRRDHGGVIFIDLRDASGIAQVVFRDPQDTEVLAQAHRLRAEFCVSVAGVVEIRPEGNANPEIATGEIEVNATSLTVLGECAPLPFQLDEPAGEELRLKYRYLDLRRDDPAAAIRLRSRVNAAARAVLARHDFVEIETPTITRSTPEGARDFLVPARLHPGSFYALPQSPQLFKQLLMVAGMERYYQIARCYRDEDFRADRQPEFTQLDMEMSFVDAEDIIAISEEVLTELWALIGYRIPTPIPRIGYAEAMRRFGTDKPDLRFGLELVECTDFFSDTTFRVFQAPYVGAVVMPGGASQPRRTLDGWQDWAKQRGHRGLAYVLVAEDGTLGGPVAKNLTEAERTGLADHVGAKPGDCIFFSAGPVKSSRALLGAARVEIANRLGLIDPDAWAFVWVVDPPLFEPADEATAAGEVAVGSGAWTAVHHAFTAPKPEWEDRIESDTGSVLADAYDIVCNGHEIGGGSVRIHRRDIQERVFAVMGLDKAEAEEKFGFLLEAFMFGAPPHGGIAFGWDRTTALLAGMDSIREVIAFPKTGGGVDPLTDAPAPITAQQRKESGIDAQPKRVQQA
Briefly: Assay for Asp RNA synthetase-1 from Mycobacterium tuberculosis. Format: functional. The settings on record: 30 µM.

Assay [4] addresses AMP-activated protein kinase, AMPK (Homo sapiens) (UniProt P54646+O43741+P54619+Q9UGJ0+Q9Y478+Q13131+Q9UGI9). Briefly: AMP-dependent Kinase enzyme assay. An in vitro enzyme assay that detects ADP turnover that is directly proportional to AMPK activity. This uses naive AMPK that is activated during the assay with MK-8722. It is filed as functional. The settings on record: 30 µM.

The target of assay [5] is Sialic acid-binding Ig-like lectin 9 (Homo sapiens) (UniProt Q9Y336). The assay can be described thus: Hs-Siglec9 ALPHAscreen SOP 20170721. As to conditions: 10 µM.
Sequence of Sialic acid-binding Ig-like lectin 9 (Homo sapiens) (Q9Y336 whole entry): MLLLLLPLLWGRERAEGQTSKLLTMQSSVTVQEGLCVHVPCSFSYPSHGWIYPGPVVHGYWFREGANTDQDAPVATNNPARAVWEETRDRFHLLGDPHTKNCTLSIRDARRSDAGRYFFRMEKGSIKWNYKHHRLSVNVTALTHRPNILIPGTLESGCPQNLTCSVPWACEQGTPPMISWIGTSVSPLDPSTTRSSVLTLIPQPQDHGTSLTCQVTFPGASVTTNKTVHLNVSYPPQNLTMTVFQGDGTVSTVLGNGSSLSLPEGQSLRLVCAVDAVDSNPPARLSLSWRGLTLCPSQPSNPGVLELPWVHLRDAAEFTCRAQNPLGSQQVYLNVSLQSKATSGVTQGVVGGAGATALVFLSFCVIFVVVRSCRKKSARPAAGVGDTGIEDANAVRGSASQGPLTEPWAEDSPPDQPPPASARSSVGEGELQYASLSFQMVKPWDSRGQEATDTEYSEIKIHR
In the next assay the test system is Trypanosoma cruzi. The assay can be described thus: Trypanosoma cruzi phosphomannomutase and mannose-1-phosphate guanylyltransferase assay. Format: functional. The settings on record: 10 µM.
The target in assay [6] is T3, Arginase-2, mitochondrial (Homo sapiens) (UniProt P78540).
T3 sequence (whole entry): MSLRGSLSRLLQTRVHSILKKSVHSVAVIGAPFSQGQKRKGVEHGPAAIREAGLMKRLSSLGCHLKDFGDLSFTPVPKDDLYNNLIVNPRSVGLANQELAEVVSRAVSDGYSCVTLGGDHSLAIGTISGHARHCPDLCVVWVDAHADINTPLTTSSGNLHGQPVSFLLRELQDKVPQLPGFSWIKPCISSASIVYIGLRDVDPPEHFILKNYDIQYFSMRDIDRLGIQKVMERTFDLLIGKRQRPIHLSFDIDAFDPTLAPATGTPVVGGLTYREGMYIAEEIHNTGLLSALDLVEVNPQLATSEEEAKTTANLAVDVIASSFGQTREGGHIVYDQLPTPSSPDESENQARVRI
The assay can be described thus: in vitro enzyme assay to detect the production of urea directly proportional to the activity of Arginase II. Note: in the data most compounds retested in dose-response had high values. It is filed as functional. The settings on record: 33.3 µM.

The target in assay [7] is T4, Proteasome subunit beta (Trypanosoma cruzi) (UniProt O96673).
T4 sequence (whole entry): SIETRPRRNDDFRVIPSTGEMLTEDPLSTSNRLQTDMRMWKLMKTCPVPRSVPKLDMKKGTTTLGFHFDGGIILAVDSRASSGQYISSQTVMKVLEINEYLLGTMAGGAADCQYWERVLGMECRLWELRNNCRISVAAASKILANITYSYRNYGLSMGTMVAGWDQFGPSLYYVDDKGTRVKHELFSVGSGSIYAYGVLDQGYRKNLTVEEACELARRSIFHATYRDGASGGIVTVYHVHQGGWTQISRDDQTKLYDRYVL
Briefly: Trypanosoma cruzi proteasome chymotrypsin-like activity (TcProtChymo) assay. Note: in the data most compounds retested in dose-response had high values. Format: functional. The settings on record: 9.37 µM.

The species named for another assay is Homo sapiens. Briefly: To identify inhibition of the IFN signalling (Jak-Stat) pathway via expression of an eGFP reporter gene under the control of an IFN-stimulated response element (ISRE) containing MxA promoter. It is filed as functional. The settings on record: 30 µM. For orientation: A reporter such as luciferase makes a cellular process visible.
In assay [8] the target is Shiga toxin 2 (Escherichia coli O157:H7) (UniProt P09385+P09386). The assay can be described thus: E. coli 0.157:H7 Shiga Toxin SOP - stx2 screening assay. As to conditions: 30 µM. It is filed as functional.
Assay [9] has as its target T5, Tyrosyl-tRNA synthetase, putative (Trypanosoma cruzi (strain CL Brener)) (UniProt Q4DSP6).
T5 sequence (whole entry): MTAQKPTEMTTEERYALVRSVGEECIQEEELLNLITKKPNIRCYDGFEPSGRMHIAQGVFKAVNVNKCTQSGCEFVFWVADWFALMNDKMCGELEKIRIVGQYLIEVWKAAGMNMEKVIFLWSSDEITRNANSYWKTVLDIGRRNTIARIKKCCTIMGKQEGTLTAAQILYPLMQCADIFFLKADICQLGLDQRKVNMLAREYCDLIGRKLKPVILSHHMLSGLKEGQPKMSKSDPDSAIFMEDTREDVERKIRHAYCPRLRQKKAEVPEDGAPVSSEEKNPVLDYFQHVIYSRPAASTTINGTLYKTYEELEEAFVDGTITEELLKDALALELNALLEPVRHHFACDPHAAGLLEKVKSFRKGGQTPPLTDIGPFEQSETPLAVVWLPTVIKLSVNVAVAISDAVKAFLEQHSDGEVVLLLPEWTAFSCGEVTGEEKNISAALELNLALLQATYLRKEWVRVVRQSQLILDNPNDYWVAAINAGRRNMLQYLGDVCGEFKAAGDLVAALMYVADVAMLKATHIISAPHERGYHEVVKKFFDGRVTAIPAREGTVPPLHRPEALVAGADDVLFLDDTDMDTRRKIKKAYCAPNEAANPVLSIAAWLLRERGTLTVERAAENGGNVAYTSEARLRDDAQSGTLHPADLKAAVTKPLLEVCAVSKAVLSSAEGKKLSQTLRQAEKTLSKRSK
The assay can be described thus: Trypanosoma cruzi tyrosyl tRNA synthetase (TcYRS) _High Tyrosine SOP. Note: in the data most compounds retested in dose-response had high values. It is filed as functional. The settings on record: 30 µM.

In assay [10] the target is T5, Tyrosyl-tRNA synthetase, putative (Trypanosoma cruzi (strain CL Brener)). Briefly: Trypanosoma cruzi tyrosyl tRNA synthetase (TcYRS) SOP. It is filed as functional. As to conditions: 30 µM.
Assay [11] has as its target Chromo domain-containing protein 1 (Saccharomyces cerevisiae (strain ATCC 204508 / S288c) (Baker's yeast)) (UniProt P32657). The assay can be described thus: ScCHD-1 Enzyme Inhibition Assay. Note: in the data most compounds retested in dose-response had high values. It is filed as functional. The settings on record: 30 µM.

Each structure is given as a SMILES string. For some of these results: Potency and affinity values are given separately.

Sequence of Protein translocase subunit SecA (Escherichia coli (strain K12)) (P10408 whole entry): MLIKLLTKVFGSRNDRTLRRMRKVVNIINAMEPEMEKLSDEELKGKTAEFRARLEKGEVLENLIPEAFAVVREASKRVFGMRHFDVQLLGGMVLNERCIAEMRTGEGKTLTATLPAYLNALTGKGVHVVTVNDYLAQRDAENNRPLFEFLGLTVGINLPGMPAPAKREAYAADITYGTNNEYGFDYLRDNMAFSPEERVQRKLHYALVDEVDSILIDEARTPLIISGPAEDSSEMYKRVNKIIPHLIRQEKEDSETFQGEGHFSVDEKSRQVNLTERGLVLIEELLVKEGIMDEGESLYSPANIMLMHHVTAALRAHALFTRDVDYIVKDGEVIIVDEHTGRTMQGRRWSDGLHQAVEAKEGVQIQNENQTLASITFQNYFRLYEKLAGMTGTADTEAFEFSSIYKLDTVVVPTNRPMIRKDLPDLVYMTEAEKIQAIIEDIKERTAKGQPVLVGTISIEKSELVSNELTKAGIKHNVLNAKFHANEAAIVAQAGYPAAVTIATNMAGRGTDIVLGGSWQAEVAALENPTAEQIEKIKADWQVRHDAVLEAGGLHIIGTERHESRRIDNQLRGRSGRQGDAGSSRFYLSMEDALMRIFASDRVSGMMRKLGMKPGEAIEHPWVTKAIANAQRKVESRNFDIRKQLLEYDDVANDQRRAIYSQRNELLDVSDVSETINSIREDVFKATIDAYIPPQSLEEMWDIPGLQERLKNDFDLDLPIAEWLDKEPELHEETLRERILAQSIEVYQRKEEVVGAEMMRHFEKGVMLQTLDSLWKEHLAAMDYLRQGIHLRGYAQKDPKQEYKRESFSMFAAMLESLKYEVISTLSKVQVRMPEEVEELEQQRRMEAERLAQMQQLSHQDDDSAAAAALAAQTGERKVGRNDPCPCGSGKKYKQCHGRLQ
Sequence of Chromo domain-containing protein 1 (Saccharomyces cerevisiae (strain ATCC 204508 / S288c) (Baker's yeast)) (P32657 whole entry, the tested form may be a part): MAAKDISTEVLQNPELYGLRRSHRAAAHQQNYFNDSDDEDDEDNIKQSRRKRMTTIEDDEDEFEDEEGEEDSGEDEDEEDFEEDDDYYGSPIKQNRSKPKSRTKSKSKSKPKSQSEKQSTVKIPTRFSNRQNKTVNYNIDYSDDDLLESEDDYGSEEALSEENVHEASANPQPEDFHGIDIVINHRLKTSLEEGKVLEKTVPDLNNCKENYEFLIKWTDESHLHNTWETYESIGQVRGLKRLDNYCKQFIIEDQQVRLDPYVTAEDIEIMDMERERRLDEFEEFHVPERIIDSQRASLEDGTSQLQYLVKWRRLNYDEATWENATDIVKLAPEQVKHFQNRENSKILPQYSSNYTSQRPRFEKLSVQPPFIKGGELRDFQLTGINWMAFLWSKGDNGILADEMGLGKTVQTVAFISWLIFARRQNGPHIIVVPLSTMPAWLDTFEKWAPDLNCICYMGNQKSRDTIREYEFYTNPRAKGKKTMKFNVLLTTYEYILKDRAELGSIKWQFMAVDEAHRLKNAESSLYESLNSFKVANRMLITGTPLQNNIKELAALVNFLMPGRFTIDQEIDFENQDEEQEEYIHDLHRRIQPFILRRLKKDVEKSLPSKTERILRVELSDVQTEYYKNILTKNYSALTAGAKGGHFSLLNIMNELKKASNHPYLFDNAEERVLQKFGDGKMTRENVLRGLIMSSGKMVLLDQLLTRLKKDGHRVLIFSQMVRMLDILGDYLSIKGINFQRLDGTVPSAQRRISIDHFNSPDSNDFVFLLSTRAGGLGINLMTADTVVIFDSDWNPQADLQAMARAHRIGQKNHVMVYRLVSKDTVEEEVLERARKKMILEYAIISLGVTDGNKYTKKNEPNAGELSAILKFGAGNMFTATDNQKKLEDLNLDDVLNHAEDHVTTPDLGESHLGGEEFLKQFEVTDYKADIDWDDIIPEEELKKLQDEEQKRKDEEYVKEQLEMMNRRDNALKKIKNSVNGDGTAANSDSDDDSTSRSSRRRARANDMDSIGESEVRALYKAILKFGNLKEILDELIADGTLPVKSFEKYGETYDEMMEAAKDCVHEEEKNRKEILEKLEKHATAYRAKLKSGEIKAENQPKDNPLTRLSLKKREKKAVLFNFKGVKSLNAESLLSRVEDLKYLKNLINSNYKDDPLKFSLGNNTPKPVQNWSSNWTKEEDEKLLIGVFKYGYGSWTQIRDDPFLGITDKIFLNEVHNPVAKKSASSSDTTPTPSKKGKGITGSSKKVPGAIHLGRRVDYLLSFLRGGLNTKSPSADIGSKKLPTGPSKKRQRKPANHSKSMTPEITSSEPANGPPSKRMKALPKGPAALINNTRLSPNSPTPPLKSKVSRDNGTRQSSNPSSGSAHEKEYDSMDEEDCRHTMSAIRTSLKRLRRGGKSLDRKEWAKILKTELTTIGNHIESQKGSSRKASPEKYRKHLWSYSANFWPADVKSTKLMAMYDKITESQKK

For the compound `c1cc(CN2CCO[C@H]3[C@H](OCC4CCCC4)CC[C@@H]32)ccn1`, the Percent Effect in assay [1] is -2.78%; in assay [2], 5.41%; in assay [3], 5.76%; in [4] it was 0.694%; in [5] it was -1.13%; in the assay on Trypanosoma cruzi, -3.81%. Moreover, the Percent Effect was 1.59% in assay [6]; 19% in assay [7]; 24.5% in the assay filed under Homo sapiens; 1.34% in assay [8]; -2.16% in assay [9]; 7.69% in [10]. Besides, in assay [11], the Percent Effect amounted to 2.01%.

Turning to `CN(C)c1nccc(N2CCO[C@H]3CN(Cc4ccsc4)C[C@H]32)n1`, the Percent Effect in [1] is -0.682%; in [2] it was 8.22%; in [3], -1.5%; in assay [4], 2.33%; in assay [5] it was 8.35%; in the assay on Trypanosoma cruzi, 1.59%. In addition, the Percent Effect in assay [6] was -0.399%; in [7] it was 19.9%; in the assay filed under Homo sapiens, 2.38%; in assay [8] it was -97.8%; in [9] it was 8.33%; in [10], 13.6%. Moreover, the Percent Effect in assay [11] is -5.92%.

With `COCC(=O)NC(C)Cc1cccc(Br)c1` (configuration not stated), the Percent Effect in [1] is -8.66%; in assay [2], 13.2%; in [3] it was -1.17%; in assay [4] it was -9.62%; in assay [5], 6.28%; in the assay with Trypanosoma cruzi, 10.3%. For the same compound, the Percent Effect in [6] is -0.383%; in assay [7], 9.19%; in the assay filed under Homo sapiens it was 12.7%; in assay [8], -16.5%; in assay [9] it was 7.35%; in [10], 19.5%. In addition, the Percent Effect in assay [11] was -12.4%.

On to `c1ccc(CN2CCO[C@H]3[C@H](OCCN4CCCC4)CC[C@@H]32)nc1`, for which the Percent Effect in assay [1] was -1.73%; in assay [2], -2.67%; in [3], 0.641%; in assay [4], 2.45%; in assay [5], 8.64%; in the assay on Trypanosoma cruzi it was -2.7%. The Percent Effect in assay [6] is -53.2%; in assay [7], -0.855%; in the assay listed under Homo sapiens, -6.91%; in [8], -16.4%; in assay [9], 4.17%; in [10] it was 5%. Moreover, the Percent Effect in [11] is 0.266%.
